Our source for the composite z-score and z-score values is PubChem BioAssay.

The source made the active and inactive calls. Unless noted, no rule for the calls is given here.

The test system of assay [1] is Wnt5a (protein binding on small-molecule microarray). The experiment in a line: small molecules binding Wnt5a protein – biophysical, small-molecule microarray, 635/667 nm fluorescence, primary screen (AID 1142).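 Also: fluorescence read at 667 nm with signal to noise per printed feature.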 Conditions: 635 nm fluorescence, higher = more signal.
Assay [2] can be described thus: ATP-based viability of Huh7 replicon cells – cell-based, CellTiter-Glo luminescence, basal, 48 h, cytotoxicity control for HCV replication inhibitor project, primary screen (AID 1143).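 Also: Huh7 hepatoma cells carrying a hepatitis C replication reporter with no stimulus; test concentration not given here.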 Conditions: higher = more signal, called active from +8 up or from −8 down.
The nature of assay [3]: Pseudomonas biofilm growth suppression – PAO1 strain, BacTiter-Glo luminescence, LB-PBS, primary screen (AID 1144). The note with it: P. aeruginosa PAO1 biofilm, 12 h, higher = more signal.
Assay [4] in a line: basal CRE-LacZ reporter activity in PC12 – cell-based, unstimulated, primary screen (AID 1145). The note with it: no forskolin, luminescence, 4.5 h, higher = more signal, called active from +8 up or from −8 down.
A short description of assay [5]: forskolin-driven CRE-LacZ activity in PC12 – cell-based, CRE-LacZ reporter, forskolin-stimulated, primary screen (AID 1146).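 Also: PC12 cells with 6xCRE LacZ reporter stimulated by forskolin 10 µM; beta-galactosidase reporter signal reflecting CREB driven transcription.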 Conditions: luminescence, 4.5 h, higher = more signal, called active from +8 up or from −8 down.
The target in assay [6] is Streptavidin (Streptomyces avidinii) (UniProt P22629). The experiment in a line: compounds binding control protein streptavidin – biophysical, small-molecule microarray, 635/667 nm fluorescence, artefact control for SMM compound annotation, primary screen (AID 1147).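 Also: signal reflects streptavidin binding to arrayed compounds as a control protein.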 The note with it: higher = more signal.
Sequence of Streptavidin (Streptomyces avidinii) (P22629 whole entry, looked up): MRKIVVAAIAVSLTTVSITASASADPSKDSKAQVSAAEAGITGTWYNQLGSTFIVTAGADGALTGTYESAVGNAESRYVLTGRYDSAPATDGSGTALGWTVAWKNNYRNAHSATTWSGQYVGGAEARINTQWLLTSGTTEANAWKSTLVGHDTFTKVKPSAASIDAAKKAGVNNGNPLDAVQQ
Assay [7] can be described thus: probe aInhba binding on compound microarray – biochemical, small-molecule microarray, 635/667 nm fluorescence, primary screen (AID 1148).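 Also: score merges 667nm spot fluorescence with signal-to-noise for antibody binding to printed compounds.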 Conditions: higher = more signal.
Assay [8] addresses Torsin-1A (Homo sapiens) (UniProt O14656). As to the kind of experiment: TOR1A wild-type binding on microarray – cell lysate, small-molecule microarray, lysate, 635/667 nm, primary screen (AID 1149). Conditions: COS7 hTOR1A-WT lysate, 635 nm fluorescence, higher = more signal.
Assay [9] shares this target. As to the kind of experiment: torsin A mutant lysate binding on microarrays – cell lysate, small-molecule microarray, COS7 lysate, 635/667 nm fluorescence, primary screen (AID 1150).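 Also: score pools 667 nm emission and signal to noise measuring lysate protein binding.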 Conditions: COS7 hTOR1A mutant lysate, 635 nm fluorescence, higher = more signal.
Assay [10] relates to Sonic hedgehog protein (Shh). As to the kind of experiment: Sonic hedgehog microarray binding compounds – biochemical, small-molecule microarray, 635/667 nm fluorescence, primary screen (AID 1151).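 Also: Shh protein binding to compounds spotted on small-molecule microarray slides; score combines spot fluorescence intensity with signal-to-noise across triplicate slides.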 The note with it: 635 nm fluorescence, higher = more signal.
A short description of assay [11]: optical density shifts of acrAB sulA E. coli – strain DRC41, OD650, 48 h, E. coli filamentation inducer project, primary screen (AID 1152).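 Also: E. coli MC1000 strain DRC41 lacking acrAB efflux pump and sulA.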 Conditions: higher = more signal, called active from +8 up or from −8 down.
Assay [12] can be described thus: probe aLefty1 binding on compound microarray – biochemical, small-molecule microarray, 635/667 nm fluorescence, primary screen (AID 1153).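 Also: score merges spot fluorescence with signal-to-noise ratio from the scanned slide images.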 Conditions: higher = more signal.
Assay [13] is described as follows: plasmodial surface anion channel blockers, osmotic lysis – cell-based, P. falciparum Indochina, OD700, 1 h, primary screen (AID 1154). Conditions: P. falciparum Indochina infected RBC osmotic lysis, higher = more signal, called active from +8 up or from −8 down.
A short description of assay [14]: plasmodial surface anion channel blockers, osmotic lysis – cell-based, P. falciparum Indochina, OD700, 2 h, primary screen (AID 1155).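 Also: lysis reports solute entry through the parasite surface anion channel PSAC.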 Conditions: P. falciparum Indochina infected erythrocytes, higher = more signal, called active from +8 up or from −8 down.
Assay [15] is described as follows: changes in parasitized red cell lysis, either direction – P. falciparum Indochina, OD700, 3 h, PSAC antagonist project, primary screen (AID 1156). The note with it: P. falciparum-infected erythrocytes, osmotic lysis, higher = more signal, called active from +8 up or from −8 down.
Assay [16] is described as follows: plasmodial surface anion channel blockers, osmotic lysis – cell-based, P. falciparum Indochina, OD700, 18 h, primary screen (AID 1157). The note with it: P. falciparum Indochina infected erythrocytes, osmotic lysis OD700, 18 h; higher = more signal, called active from +8 up or from −8 down.
The nature of assay [17]: S6 kinase pathway phospho-S6 level changes – cell-based, A549, cytoblot, luminescence, serum-stimulated, primary screen (AID 1158).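 Also: serum-stimulated A549 lung adenocarcinoma cells; signal is phosphorylated S6 detected by cytoblot immunostaining with HRP secondary.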 The note with it: 5 h, higher = more signal.
The target of assay [18] is NADPH oxidase 2 (Homo sapiens) (UniProt P04839). As to the kind of experiment: compounds shifting NOX2 Amplex Red fluorescence – cell-based, HEK293-NOX2, PMA-stimulated, NOX inhibitor project, primary screen (AID 1159). Also: test concentration not given here. The note with it: 45 min, higher = more signal, called active from +8 up or from −8 down.
Sequence of NADPH oxidase 2 (Homo sapiens) (P04839 whole entry, looked up): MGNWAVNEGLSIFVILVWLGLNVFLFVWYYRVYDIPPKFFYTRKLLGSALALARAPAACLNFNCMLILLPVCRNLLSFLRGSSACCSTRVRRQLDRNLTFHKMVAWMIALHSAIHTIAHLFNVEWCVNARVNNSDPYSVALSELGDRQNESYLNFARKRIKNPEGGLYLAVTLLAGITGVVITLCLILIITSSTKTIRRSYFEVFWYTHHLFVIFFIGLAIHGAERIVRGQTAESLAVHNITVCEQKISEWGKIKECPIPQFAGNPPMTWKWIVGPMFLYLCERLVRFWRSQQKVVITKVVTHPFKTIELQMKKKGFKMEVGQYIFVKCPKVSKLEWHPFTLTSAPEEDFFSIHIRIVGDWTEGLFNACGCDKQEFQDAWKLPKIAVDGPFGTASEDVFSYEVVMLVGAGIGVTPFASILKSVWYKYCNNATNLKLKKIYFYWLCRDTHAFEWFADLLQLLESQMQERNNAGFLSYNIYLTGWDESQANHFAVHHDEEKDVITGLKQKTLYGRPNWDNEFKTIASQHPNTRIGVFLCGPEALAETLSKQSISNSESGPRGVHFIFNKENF
In assay [19] the target is NADPH oxidase 4 (Homo sapiens) (UniProt Q9NPH5). As to the kind of experiment: compounds shifting NOX4 Amplex Red fluorescence – cell-based, HEK293-NOX4, tetracycline-induced, NOX inhibitor project, primary screen (AID 1160). The note with it: HEK293-NOX4, Amplex Red H2O2 fluorescence, 45 min; higher = more signal, called active from +8 up or from −8 down.
Sequence of NADPH oxidase 4 (Homo sapiens) (Q9NPH5 whole entry, looked up): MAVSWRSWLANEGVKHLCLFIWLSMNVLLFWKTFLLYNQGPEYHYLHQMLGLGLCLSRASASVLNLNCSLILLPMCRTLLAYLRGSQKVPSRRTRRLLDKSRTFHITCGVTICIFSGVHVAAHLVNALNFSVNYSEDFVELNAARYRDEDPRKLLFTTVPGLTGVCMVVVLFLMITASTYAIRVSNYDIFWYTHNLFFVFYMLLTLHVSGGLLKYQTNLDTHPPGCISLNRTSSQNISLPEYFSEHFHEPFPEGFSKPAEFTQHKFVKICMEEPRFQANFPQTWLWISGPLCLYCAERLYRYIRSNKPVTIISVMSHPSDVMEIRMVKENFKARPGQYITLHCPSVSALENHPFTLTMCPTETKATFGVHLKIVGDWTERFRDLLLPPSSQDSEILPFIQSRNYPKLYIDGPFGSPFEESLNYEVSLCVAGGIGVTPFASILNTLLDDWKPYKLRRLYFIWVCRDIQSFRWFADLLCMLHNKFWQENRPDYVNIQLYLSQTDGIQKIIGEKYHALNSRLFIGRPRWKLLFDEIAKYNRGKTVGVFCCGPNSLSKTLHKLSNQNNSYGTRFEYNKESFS
The target of assay [20] is NADPH oxidase 5 (Homo sapiens) (UniProt Q96PH1). The experiment in a line: compounds shifting NOX5 Amplex Red fluorescence – cell-based, HEK293-NOX5, NOX inhibitor project, primary screen (AID 1161). Conditions: HEK293-NOX5, ionomycin, 45 min, higher = more signal.
Sequence of NADPH oxidase 5 (Homo sapiens) (Q96PH1 whole entry, looked up): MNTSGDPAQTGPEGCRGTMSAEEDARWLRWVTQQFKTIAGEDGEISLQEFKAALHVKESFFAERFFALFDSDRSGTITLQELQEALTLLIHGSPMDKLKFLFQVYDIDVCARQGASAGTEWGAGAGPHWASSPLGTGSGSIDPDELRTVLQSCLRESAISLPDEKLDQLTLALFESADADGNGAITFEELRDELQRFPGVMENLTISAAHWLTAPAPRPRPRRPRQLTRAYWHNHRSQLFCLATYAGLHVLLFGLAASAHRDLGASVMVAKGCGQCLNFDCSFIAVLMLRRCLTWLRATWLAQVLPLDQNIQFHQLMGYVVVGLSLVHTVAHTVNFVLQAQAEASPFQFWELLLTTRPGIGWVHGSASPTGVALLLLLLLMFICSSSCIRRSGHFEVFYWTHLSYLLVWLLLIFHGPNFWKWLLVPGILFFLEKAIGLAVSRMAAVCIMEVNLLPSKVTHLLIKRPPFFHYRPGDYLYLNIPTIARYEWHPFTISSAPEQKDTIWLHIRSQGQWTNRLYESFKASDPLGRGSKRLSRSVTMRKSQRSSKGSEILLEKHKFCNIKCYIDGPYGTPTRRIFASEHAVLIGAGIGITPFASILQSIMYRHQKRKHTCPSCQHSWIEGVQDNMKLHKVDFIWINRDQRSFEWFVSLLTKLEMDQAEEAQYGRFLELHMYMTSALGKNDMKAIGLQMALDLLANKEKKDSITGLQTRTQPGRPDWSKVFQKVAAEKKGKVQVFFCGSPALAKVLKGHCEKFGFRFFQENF

Sequence of Torsin-1A (Homo sapiens) (O14656 whole entry, looked up): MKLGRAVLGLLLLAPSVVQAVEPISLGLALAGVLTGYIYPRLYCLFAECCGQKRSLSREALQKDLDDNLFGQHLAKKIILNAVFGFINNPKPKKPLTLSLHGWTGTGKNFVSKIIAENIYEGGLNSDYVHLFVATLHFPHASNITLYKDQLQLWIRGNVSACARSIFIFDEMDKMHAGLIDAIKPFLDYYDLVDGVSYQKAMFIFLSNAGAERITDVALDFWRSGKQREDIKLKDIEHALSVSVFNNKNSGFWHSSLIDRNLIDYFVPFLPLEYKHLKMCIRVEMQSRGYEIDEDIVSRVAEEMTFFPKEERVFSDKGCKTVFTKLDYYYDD

For the molecule `CCCc1cc2c(n1Cc1ccc(OC)cc1)C(C)C1CN(C(=O)c3ccccc3)C(C)(C(=O)OC)C21` (stereo not given), the composite z-score in assay [1] was found to be 0.562; in assay [6], 1.95; in [7] it was 0.297; in the assay with Torsin-1A (Homo sapiens) [8], 0.0326; with Torsin-1A (Homo sapiens) [9] it was 0.773; in [10] it was 0.0704. The same molecule displayed a composite z-score in [12] of 1.1. The z-score in [2] is -3.08 (inactive); in assay [3] it was 0.393 (inactive); in assay [4], 0.207 (inactive); in assay [5], 1.52 (inactive); in assay [11] it was -2.02 (inactive); in [13], 3.99 (inactive). The z-score in assay [14] was 0.713 (inactive); in assay [15], 1.27 (inactive); in assay [16], 0.25 (inactive); in assay [17] it was -0.57; in [18] it was -1.55 (inactive); in assay [19], -3.23 (inactive). Also, the z-score in assay [20] was -3.28.

Regarding `CC(C)=CCCC(C)=CC(O)C1C=CC2C(=O)N(c3ccccc3)C(=O)C2N1Nc1ccc([N+](=O)[O-])cc1` (stereo not given), the composite z-score in [1] was determined as 0.0504; in assay [6] it was 2.06; in assay [7], 0.077; in the assay with Torsin-1A (Homo sapiens) [8], 0.383; with Torsin-1A (Homo sapiens) [9], 1.12; in [10], 0.821. The composite z-score in [12] is -0.131. Also, the z-score in assay [2] was -1.72 (inactive); in assay [3] it was -0.322 (inactive); in assay [4] it was 0.323 (inactive); in [5], -0.0578 (inactive); in [11], -1.41 (inactive); in assay [13], 8.34 (active). For the same molecule, the z-score in [14] was 2.3 (inactive); in assay [15], 1.04 (inactive); in assay [16] it was 1.44 (inactive); in assay [17], -0.563; in assay [18] it was -0.381 (inactive); in assay [19] it was -3.41 (inactive). Further, in assay [20], the z-score is -0.516.

As for `C=CCOC(=O)[C@@H]1[C@H]2C(=O)O[C@H](c3ccccc3)[C@H](c3ccccc3)N2[C@H](c2ccc(OCCOC(=O)[C@@H]3C[C@@H]4C(=O)N5CCC[C@H]5C(=O)N4[C@@H]3c3cccc(OCCO)c3)cc2)[C@@]12C(=O)Nc1ccc(I)cc12`, the composite z-score in assay [1] was 0.667; in [6], 0.161; in assay [7] it was -0.0221; with Torsin-1A (Homo sapiens) [8], 0.85; with Torsin-1A (Homo sapiens) [9], 0.623; in assay [10], 2.01. The composite z-score in assay [12] is -0.462. The z-score was -1.77 (inactive) in assay [2]; -0.49 (inactive) in assay [3]; -1.2 (inactive) in [4]; -0.725 (inactive) in assay [5]; 0.745 (inactive) in assay [11]; 3.47 (inactive) in assay [13]. For the same molecule, the z-score in assay [14] is 1.87 (inactive); in [15], 3.63 (inactive); in assay [16], 0.938 (inactive); in assay [17], 0.198; in assay [18] it was 1.82 (inactive); in assay [19] it was 1.64 (inactive). The z-score in assay [20] worked out at 1.73.

Take `COCCOC(=O)N1C(=O)[C@@]2(c3cc(C#CCC(C(=O)OC)C(=O)OC)ccc31)[C@H](C(=O)N1CCCCCCC1)[C@H]1C(=O)O[C@H](c3ccccc3)[C@H](c3ccccc3)N1[C@@H]2c1ccc(O)cc1`: the composite z-score is 0.735 in assay [1]; 1.22 in assay [6]; 1.22 in assay [7]; 1.41 in the assay with Torsin-1A (Homo sapiens) [8]; 1.41 with Torsin-1A (Homo sapiens) [9]; 1.62 in assay [10]. In [12], this molecule had a composite z-score of 2.46. Further, the z-score in assay [2] was -4.08 (inactive); in assay [3], -0.754 (inactive); in [4], -0.882 (inactive); in assay [5], -0.807 (inactive); in [11], 0.683 (inactive); in assay [13] it was 0.915 (inactive). The z-score in assay [14] was 0.444 (inactive); in [15], 0.678 (inactive); in assay [16] it was 0.336 (inactive); in assay [17], -0.0955; in [18], 1.32 (inactive); in assay [19], -0.378 (inactive). In addition, the z-score in [20] came to 1.01.

Consider `NC(=O)NCC#Cc1ccc2c(c1)[C@]1(C(=O)N2)[C@H](c2ccc(O)cc2)N2[C@H](c3ccccc3)[C@H](c3ccccc3)OC(=O)[C@H]2[C@@H]1C(=O)NC[C@H](O)c1ccccc1`, for which the composite z-score was -0.579 in assay [1]; -1.85 in [6]; -0.239 in assay [7]; -1.19 in the assay with Torsin-1A (Homo sapiens) [8]; -1 with Torsin-1A (Homo sapiens) [9]; -1.22 in assay [10]. In [12], the composite z-score is -0.316. Also, the z-score in [2] was -0.383 (inactive); in assay [3] it was 0.502 (inactive); in [4] it was 0.48 (inactive); in [5], -0.334 (inactive); in [11], 0.578 (inactive); in assay [13], -0.0501 (inactive). Moreover, the z-score was 0.647 (inactive) in assay [14]; 0.223 (inactive) in assay [15]; 0.363 (inactive) in assay [16]; -0.328 in assay [17]; 0.251 (inactive) in assay [18]; -0.258 (inactive) in assay [19]. Further, in assay [20], the z-score is -0.0927.
